Data on 15 molecules can be found in PubChem BioAssay (NCI).

Some test systems named below: DU-145 prostate; K-562 leukemia; MALME-3M melanoma; MDA-MB-231 breast; RXF 393 renal; SF-268 CNS; SF-295 CNS; SF-539 CNS; M14 melanoma.
Common to all, as to assay: NCI-60 one-dose screen, 48 h (100 = growth as untreated, 0 = no growth, -100 = all killed)
Conditions in all cases: 10 µM unless noted

About 83,000 compounds went through this panel and 20% of them were active in at least one assay; those are over-represented in the sample as a whole.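 How to read the values: 0–100, growth inhibition (40 = 60% inhibited); 0, no net growth; -100 to 0, cell death (-40 = 40% of starting cells died; -100 = all dead).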 Unmarked numbers belong to inactive results. The source made the active and inactive calls. How the source made its calls: active means growth percent below 10; inactive means the rest.

As to `O=C1CCCCN1CCCCC#Cc1ccccc1C#Cc1ccccn1`, the growth in the assay on DU-145 prostate was 109%; with K-562 leukemia, 93.6%; in the assay with MALME-3M melanoma it was 100%; in the assay on MDA-MB-231 breast, 102%; in the assay on RXF 393 renal, 56.6%; in the assay with SF-268 CNS, 107%. Besides, the growth in the assay on SF-295 CNS was 109%; with SF-539 CNS, 103%; in the assay on M14 melanoma, 112%.
As for `Cc1cnc(NC(=O)C(Cc2ccccc2)NC(=O)c2ccccc2)s1` (stereo not given), the growth in the assay on DU-145 prostate was 85.5%; in the assay on K-562 leukemia, 29.7%; in the assay on MALME-3M melanoma, 54%; with MDA-MB-231 breast, 77.9%; with RXF 393 renal, 50.2%; in the assay on SF-268 CNS it was 96.9%. Moreover, the growth with SF-295 CNS is 65.9%; in the assay with SF-539 CNS it was 87%; with M14 melanoma, 52%.
Turning to `CCNc1nc(N2CC(=O)Nc3cc(OC)ccc32)c2ccccc2n1`, the growth with DU-145 prostate was -1.09% (active); in the assay with K-562 leukemia it was 6.9% (active); in the assay with MALME-3M melanoma, 51%; in the assay on MDA-MB-231 breast it was 12.7%; in the assay with RXF 393 renal, 33.7%; in the assay on SF-268 CNS, 14.8%. The growth with SF-295 CNS is -5.23% (active); in the assay with SF-539 CNS it was -4.78% (active); in the assay with M14 melanoma it was 7.3% (active).
In the case of `O=S(=O)(NCCNc1cc(-c2cn(-c3ccccc3)nc2-c2ccccc2)ccn1)c1ccc(F)cc1`, the growth in the assay with DU-145 prostate was 88.3%; in the assay on K-562 leukemia it was 54.3%; with MALME-3M melanoma, 101%; in the assay on MDA-MB-231 breast, 80.1%; with RXF 393 renal, 75.1%; in the assay with SF-268 CNS, 83.2%. Besides, the values for the growth in the assay with SF-295 CNS, with SF-539 CNS and in the assay on M14 melanoma were 87.6%, 103% and 87%, respectively.
On to `CCOP(=O)(CCN1CCN(CCCCCOc2cc3c(cc2OC)C(=O)N2CCC[C@H]2C=N3)CC1)OCC`, for which the growth with DU-145 prostate was 91.5%; in the assay on K-562 leukemia, 35.7%; with MALME-3M melanoma, 119%; in the assay on MDA-MB-231 breast, 74.3%; in the assay on RXF 393 renal, 46%; in the assay with SF-268 CNS, 57%. Moreover, the growth in the assay on SF-295 CNS was 97.3%; in the assay on SF-539 CNS, 53.5%; with M14 melanoma, 91.8%.
For the molecule `CCN(CC)CCCNc1nc(C)cc(Nc2ccc3nc(C)cc(N)c3c2)n1`, the growth is 116% in the assay with DU-145 prostate; 106% in the assay on K-562 leukemia; 107% in the assay with MALME-3M melanoma; 103% in the assay with MDA-MB-231 breast; 117% in the assay with RXF 393 renal; 92.9% with SF-268 CNS. The growth with SF-295 CNS is 95.1%; in the assay with SF-539 CNS, 103%; in the assay on M14 melanoma, 96.6%.
For `O=C(Nc1ccc(I)cc1)c1cccc([N+](=O)[O-])c1O`, the growth is 32.5% with DU-145 prostate; 14.7% in the assay on K-562 leukemia; -4.07% (active) in the assay with MALME-3M melanoma; 16.8% in the assay with MDA-MB-231 breast; 31.1% in the assay with RXF 393 renal; 24.1% in the assay with SF-268 CNS. The growth in the assay with SF-295 CNS is 4.77% (active); in the assay with SF-539 CNS, 14.8%; in the assay with M14 melanoma, 15.7%.
On to `c1ccc2c(c1)Oc1ccccc1C2C1c2ccccc2Oc2ccccc21`, for which the growth in the assay on DU-145 prostate was 93.6%; with K-562 leukemia it was 93.6%; with MALME-3M melanoma, 108%; in the assay with MDA-MB-231 breast, 93.1%; in the assay with RXF 393 renal it was 94.2%; in the assay with SF-268 CNS it was 97.2%. Also, the growth is 96.1% with SF-295 CNS, 96.5% in the assay on SF-539 CNS and 99.1% with M14 melanoma.
For `CCCCn1c(=O)c(C2CNC(=O)c3ccccc3N2)cc2ccccc21` (stereo not given), the growth with DU-145 prostate is 108%; in the assay on K-562 leukemia, 99.3%; with MALME-3M melanoma it was 107%; in the assay on MDA-MB-231 breast, 77.5%; with RXF 393 renal, 111%; in the assay on SF-268 CNS it was 98.9%. In addition, the growth with SF-295 CNS was 96.8%; in the assay on SF-539 CNS it was 89.9%; in the assay on M14 melanoma it was 107%.
On to `CCc1c(C(=O)Nc2ccc3ccccc3c2)[nH]c(C)c1C(C)=O`, for which the growth in the assay with DU-145 prostate is 107%; in the assay with K-562 leukemia, 81.2%; in the assay on MALME-3M melanoma, 95.7%; with MDA-MB-231 breast it was 93.3%; in the assay with RXF 393 renal it was 96.7%; with SF-268 CNS, 110%. Besides, the growth with SF-295 CNS is 102%; with SF-539 CNS, 96.2%; in the assay with M14 melanoma it was 93.8%.
As to `O=C(CNC(=O)c1cccc2ccccc12)Nc1ccccc1Oc1ccccc1`, the growth in the assay on DU-145 prostate was 3.85% (active); in the assay with K-562 leukemia it was 7.84% (active); with MALME-3M melanoma, 71.8%; with MDA-MB-231 breast, 15%; in the assay on RXF 393 renal, 31.1%; with SF-268 CNS, 18.1%. Also, the figures for the growth in the assay on SF-295 CNS, in the assay on SF-539 CNS and with M14 melanoma were 13.6%, 1.63% (active) and 17.2%, respectively.
On to `CCSc1nnc(Nc2ccc(C(C)C)cc2)s1`, for which the growth was 105% with DU-145 prostate; 51.8% in the assay with K-562 leukemia; 90.7% in the assay with MALME-3M melanoma; 92.5% in the assay on MDA-MB-231 breast; 28% in the assay with RXF 393 renal; 112% with SF-268 CNS. Besides, the growth was 91.1% with SF-295 CNS, 90.4% in the assay with SF-539 CNS and 95.7% in the assay on M14 melanoma.
On to `O=C(/C=C/CN1CCCCC1)Nc1cc2c(Nc3ccc(F)c(Cl)c3F)ncnc2cc1OCCOC(F)F`, for which the growth with DU-145 prostate is 17.6%; with K-562 leukemia, 7.24% (active); in the assay on MALME-3M melanoma, 25.8%; in the assay with MDA-MB-231 breast, -4.23% (active); with RXF 393 renal, -17.1% (active); with SF-268 CNS, 16.1%. Besides, the values for the growth in the assay on SF-295 CNS, in the assay on SF-539 CNS and with M14 melanoma were 28.1%, 16.8% and 34.2%, respectively.
For `Cc1sc2nc(CSc3nnc(-c4ccco4)o3)[nH]c(=O)c2c1C`, the growth is 114% in the assay with DU-145 prostate; 75.6% in the assay with K-562 leukemia; 128% with MALME-3M melanoma; 106% in the assay on MDA-MB-231 breast; 98.3% in the assay on RXF 393 renal; 106% with SF-268 CNS. Also, the growth in the assay on SF-295 CNS was 107%; in the assay with SF-539 CNS, 122%; in the assay with M14 melanoma, 122%.
On to `COc1ncc(-c2ccc3ncnc(Nc4cccc(Cl)c4)c3c2)cc1N(S(C)(=O)=O)S(C)(=O)=O`, for which the growth in the assay with DU-145 prostate is 54.8%; with K-562 leukemia, 94.2%; with MALME-3M melanoma, 44.8%; with MDA-MB-231 breast it was 67.3%; with RXF 393 renal, 68.8%; with SF-268 CNS it was 73.2%. For the same molecule, the growth with SF-295 CNS is 76%; in the assay with SF-539 CNS, 76.2%; with M14 melanoma, 73.7%.
